# Test results from PubChem BioAssay (NCI).
# Where “and” joins values, the source holds several entries; their conditions need not be identical. Identical values can stand only once. Compounds without any hit were thinned out: in the full panel of roughly 83,000, 20% have a hit.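 Plates (96-well) were seeded with cells, treated with compound at one concentration, and incubated for 48 hours before percent growth was determined.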 A number with no mark means an inactive call. Calls of active or inactive are those of the source. The calls were made as follows: active = growth percent below 10; inactive = the rest.
# System: MDA-MB-468 breast
# Test: NCI-60 one-dose screen, 48 h (100 = growth as untreated, 0 = no growth, -100 = all killed)
# Settings: 10 µM unless noted
row,Compound,growth
1,O=C(O)c1cccc([N+](=O)[O-])c1O,102%
2,COc1ccc(OC)c(-c2cn3nc(-c4c[nH]c5ccc(Br)cc45)sc3n2)c1,59.1%
3,Nc1nc2c(c3ncccc13)C(c1cccc(Cl)c1)Cc1ncccc1-2 (stereo not given),26.6%
4,N#Cc1nc(-c2ccc(F)cc2)oc1S(=O)(=O)N1CCOCC1,29%
5,COc1cc(-c2nn(-c3cccc(NC(=O)Nc4ccc(Cl)c(Cl)c4)c3)cc2-c2ccncc2)ccc1Cl,2.14% (active)
6,CC(/C=N/N1C(=O)c2ccccc2C1=O)c1ccccc1 (stereo not given),95.9%
7,O=C(Nc1ccc(-n2ccc3c(NC(=O)c4ccccc4)nccc32)cc1)Nc1ccc(Cl)c(Cl)c1,-90.1% (active)
8,N#Cc1c(-c2cccc(F)c2)cc(-c2ccc(Br)s2)[nH]c1=O,82.1%
9,OCc1cnccc1NCCCOc1ccccc1,94.4%
10,Cc1ccc(-c2nc3ccccn3c2/C=C2/C(=O)Nc3cc(Cl)ccc32)cc1,67%
11,CS(=O)(=O)Nc1cc(-c2ccc3ncnc(Nc4ccc(F)c(Cl)c4)c3c2)ccc1Cl,-32% (active)
12,c1ccc2nc(Cn3c[n+](Cc4ccc5ccccc5n4)c4ccccc43)ccc2c1,-19.3% (active)
13,O=C1c2ccccc2C(=O)c2c1c(C(=O)NCc1ccccc1)c1ccccn21,101%
14,CCOc1ccc(-n2c(-c3cc(OC)c(OC)c(OC)c3)nnc2-c2ccc(OC)cc2N)cc1,1.83% (active)
15,Cc1ccc(NS(=O)(=O)c2cc(C)ccc2C)cc1,0.244% (active)
16,COc1ccc(OC)c2c1C(=O)CC2C (stereo not given),99.6%
17,COc1ccc(C2NC(=O)C(C#N)c3c2sc2c(F)cccc32)cc1 (stereo not given),33.7%
18,N=C1c2nc3n(c2C(=O)c2nc4n(c21)CCCC4)CCCC3,68.1%
19,Cc1cc2nc(NC(=O)CN3CCN(CCN4C(=O)c5cccc6cccc(c56)C4=O)CC3)sc2cc1C,86.3%
20,Oc1cccc2ccc(-c3nnc(SCc4ccc(O)c5ncccc45)o3)nc12,0.74% (active)

row,Compound,growth
1,c1cn2cc(-c3ccc4ncn(C5CCCCC5)c4c3)nc(-c3ccc4c(c3)ncn4C3CCCCC3)c2n1,-20.2% (active)
2,Oc1c(Br)cc(Cl)cc1C(c1cc(Cl)cc(Br)c1O)C(Cl)(Cl)Cl,-4.05% (active)
3,COc1ccc(/C=C/C(c2cc(OC)c(OC)c(OC)c2)n2cncn2)cc1O (stereo not given),8.27% (active)
4,COc1cc(C(=O)c2ccccc2C(=O)O)c(OC)c2c1CCCC2,94.7%
5,O=C(O)c1ccc(OCc2ccccc2)cc1,104%
6,Cc1onc2c(-c3ccccc3)n[nH]c(=O)c12,98.3%
7,COc1cccc(C(=O)O)c1OC,105%
8,N=C(N)c1ccc(-c2ccc(-c3ccc(Cl)c(Cl)c3)o2)nc1,-17% (active)
9,CC1=CC(C)(C)NC(=S)N1c1ccc(Cl)cc1,97.6% and 105%
10,COc1cc2c3c(n(CCCN4CCCC4)c(=O)c2cc1OC)-c1cc2c(cc1C3=O)OCO2,84.1%
11,CCOc1ccc(S(=O)(=O)c2ccc(C)cc2)c2c1no[n+]2[O-],103%
12,COc1cc(/C=C/c2cc(/C=C/c3ccc(O)c(OC)c3)n(C(=O)Nc3ccc(Cl)cc3)n2)ccc1O,-26.4% (active)
13,CS(=O)c1nccc(-c2c(-c3ccc(F)c(OCc4ccccc4)c3)nc3sccn23)n1 (stereo not given),-19.4% (active)
14,CN(C)C1CCC(NC2=CC(=O)C=CC2=O)CC1 (stereo not given),105%
15,COc1cc2cc(Oc3ccc(NC(=O)Nc4ccc(Cl)c(Cl)c4)cc3)c(C)nc2cc1OC,-16.7% (active)
16,COc1cc2c(cc1OC)-c1ccc3cc4c(cc3c1N(CCN(C)C)C2)OCO4,-30.4% (active)
17,O=[N+]([O-])c1c(O)c(CNCCCO)cc(CNCCCO)c1O,108%
18,O=C(N/N=C/c1ccncc1)c1ccccc1Nc1cccc(C(F)(F)F)c1,48.7%
19,CCCCCCn1c(=N)n(CC(O)COc2cccc(C)c2)c2ccccc21 (stereo not given),-68.7% (active)
20,CC(=O)N1N=C(c2cc3ccccc3oc2=O)CC1c1cn(-c2ccccc2)nc1-c1ccc(C)cc1 (stereo not given),94.6%
